A selection follows.
aSyn UTR act – Activators via SNCA 5'UTR binding, MLPCN | alpha-synuclein 5'UTR reporter, activators screen | activity score, % (tested at 7.5 µM), hits read low | 7.1% of 300,000 active | AID 1814, 2009; in the data active means activity score below about -60%
An asterisk follows results filed as active.

CC(=O)Nc1ccc(S(=O)(=O)N2c3ccccc3C(C)=CC2(C)C)cc1 was read as aSyn UTR act 121.
Fc1cccc(/C=N/NC(=S)Nc2ccccc2Cl)c1 was read as aSyn UTR act -231*.
C(=N\Nc1nc2ccccc2s1)/c1ccco1 was read as aSyn UTR act -80*.
Screening N#C/C(=C\c1ccccc1O)C(=O)Nc1cccnc1 returned aSyn UTR act -107*.
Screening CCOC(=O)c1c(C)oc2c(F)c(F)c(F)c(F)c2c1=O returned aSyn UTR act -85*.
`CC(/C=C/c1ccc(N(C)C)cc1)=N\N=C(/N)SC1CC(=O)N(c2ccc(C(=O)O)cc2)C1=O` (stereo not given) gave aSyn UTR act -68*.
`CCOc1ccc(NC(=O)c2cc(OC)nc3ccccc23)cc1` gave aSyn UTR act 83.
Screening COc1ccc(C)cc1NC(=O)c1cc2c(s1)CCC2 returned aSyn UTR act -143*.
COc1ccc(-c2noc(N(C)CC(=O)Nc3cccc(C(F)(F)F)c3)n2)cc1 was read as aSyn UTR act -76*.
Screening Cn1c(SCc2ccc(Br)cc2)nnc1-c1ccccn1 returned aSyn UTR act -93*.
For O=C(Nc1ccc2[nH]ncc2c1)c1ccccc1 the results were aSyn UTR act -81*.
`Cc1cc(NC(=O)C2COc3ccccc3O2)no1` (stereo not given) gave aSyn UTR act -115*.
Brc1ccc(C2=Nc3cccc4cccc(c34)N2)o1 was read as aSyn UTR act -74*.
`CN(C)c1ccc(/C=C(/C#N)C(=O)NCc2ccccc2)o1` gave aSyn UTR act -96*.
Oc1ccccc1/C=C/c1noc(-c2ccccc2O)n1 was read as aSyn UTR act -218*.
Screening Cc1cc(N2Cc3ccccc3C2)ccc1C=O returned aSyn UTR act -96*.
Fc1ccc(Cc2nnc(-c3cccs3)o2)cc1 was read as aSyn UTR act -114*.
Screening CCCSc1nc2c(cnn2-c2ccccc2)c(=O)n1N returned aSyn UTR act -83*.
For COc1ccc(C(=O)Nc2ccc(N3CCCC3)cc2)cc1OC the results were aSyn UTR act -166*.
Screening CCC(=O)NCCc1nc2cc(NC(=O)COc3ccccc3)ccc2n1C returned aSyn UTR act -113*.
`CCCc1ccc(-c2cc(C(=O)N/N=C/c3ccc([N+](=O)[O-])o3)c3ccccc3n2)cc1` gave aSyn UTR act -75*.
`O=C(c1cc(COc2ccc(F)cc2Cl)on1)N1CC2C[C@@H]3CC1C[C@H](C2)C3` gave aSyn UTR act -190*.
For O=C(Nc1ccc2nccnc2c1)c1cnccn1 the results were aSyn UTR act -79*.
Screening COc1ccc(-c2csc3nc(-c4ccccc4F)oc(=O)c23)cc1 returned aSyn UTR act -101*.
Cc1ccc(-c2nnc(NC(=O)c3ccc([N+](=O)[O-])o3)o2)c(C)c1 was read as aSyn UTR act -64*.
`O=C(N/N=C\c1cc(Br)ccc1O)c1ccc(S(=O)(=O)N2CCCCC2)cc1` gave aSyn UTR act 110.
`Cc1cc(NC(=O)c2cc(C3CC3)on2)no1` gave aSyn UTR act -96*.
For Cc1cc(/C=N/n2cnnc2)c(C)n1-c1ccc(OCc2ccc(Cl)cc2Cl)cc1 the results were aSyn UTR act 113.
Screening COc1ccc(OCc2cc(C(=O)NCc3nc(C)cs3)no2)c(Cl)c1 returned aSyn UTR act -94*.
Screening COc1ccc2nc3cccc(OC)c3nc2c1 returned aSyn UTR act -105*.
COc1ccc2cc(C(=O)N3CCN(C)CC3)[nH]c2c1 was read as aSyn UTR act -154*.
`S=C(NCc1ccccn1)Nc1ccc(Cl)cc1Cl` gave aSyn UTR act -130*.
`CCc1ccc(Nc2n[n+](-c3ccccc3)c(/C=C/c3ccccc3)s2)cc1` gave aSyn UTR act -169*.
For Cc1cccc(NC(=O)c2ccccc2O)c1C the results were aSyn UTR act -174*.
For O=C1c2ccccc2C(=O)N1CCN1CCc2ccccc21 the results were aSyn UTR act -97*.
Cc1nc(-c2ccc(Cl)cc2)sc1C1(C)CC(c2cccnc2)=NO1 (stereo not given) was read as aSyn UTR act -122*.
For COc1ccc(OCc2cc(C(=O)N(Cc3nccn3C)C(C)C)no2)c2ccccc12 the results were aSyn UTR act -70*.
For COc1ccc(C2C(=O)c3ccccc3C2=O)c(OC)c1 the results were aSyn UTR act -265*.
`Cc1ccc(S(=O)(=O)N2CCCCC2CCNC(=O)C(=O)NCCc2ccco2)cc1` (stereo not given) gave aSyn UTR act -102*.
CSc1ccc(CC(=O)N2CCC(n3nccc3NC(=O)C3CC3)CC2)cc1 was read as aSyn UTR act -116*.
For Cc1ccc(C(=O)Nc2ccccc2Sc2ccccc2)cc1 the results were aSyn UTR act -62*.
Screening O=C(N/N=C/c1cccc(F)c1)c1c(O)c2c([nH]c1=O)CCCC2 returned aSyn UTR act -137*.
Screening Clc1cccc(CSc2ncn(-c3ccccc3)n2)c1 returned aSyn UTR act -67*.
`Clc1ccc(/C=N/NC(=Nc2ccccc2)c2ccccn2)c(Cl)c1` gave aSyn UTR act -82*.
Screening CCCC(=O)Nc1ccc(-c2nc3cc(C)c(C)cc3o2)c(O)c1 returned aSyn UTR act -129*.
For Cc1ccc(-c2csc(NC(=O)C3=COCCO3)n2)cc1 the results were aSyn UTR act -169*.
`Cc1ccc(Nc2nnc(SCC(=O)Nc3cccc(S(=O)(=O)N4CCCCC4)c3)s2)cc1` gave aSyn UTR act -119*.
Screening Cc1cc(C(=O)COc2ncnc3sccc23)c(C)n1C1CC1 returned aSyn UTR act -79*.
`Cc1cc(NC(=O)c2ccc(NC(=O)C(C)C)cc2)no1` gave aSyn UTR act -62*.
Screening Cc1ccc(S(=O)(=O)c2nc(S(C)(=O)=O)sc2N2CCOCC2)cc1 returned aSyn UTR act -72*.
COc1ccc(/C=C2\SC(=S)N(CCC(=O)NC3C=CS(=O)(=O)C3)C2=O)cc1 (stereo not given) was read as aSyn UTR act 66.
For CC(=O)N1CCOc2ccc(S(=O)(=O)N3CCCCC3)cc21 the results were aSyn UTR act -250*.
Screening CN(C1=C(N2CCOCC2)C(=O)c2ccccc2C1=O)c1ccccc1 returned aSyn UTR act 39.
For O=C1NC(=Nc2ccc3ccccc3c2)S/C1=C/c1ccco1 the results were aSyn UTR act -91*.
`Cc1ccccc1/C(N)=N/OC(=O)c1cccs1` gave aSyn UTR act -120*.
`COc1ccc(OCCOC(=O)c2cccc(-n3cnnn3)c2)cc1` gave aSyn UTR act -81*.
For CC(C)NC(=O)c1cc(-c2ccco2)on1 the results were aSyn UTR act -139*.
For O=C1CCCC(O)=C1C=Nc1ccc2c(c1)oc1ccccc12 the results were aSyn UTR act -168*.
For c1ccc2nc(-c3ccc4c(c3)OCO4)ccc2c1 the results were aSyn UTR act -81*.
For COc1ccc(-n2c(C)c(C)c3c(NCCCO)ncnc32)cc1 the results were aSyn UTR act -81*.
Screening O=C(CC1CCCCC1)NCc1ccccc1Cl returned aSyn UTR act -107*.
For CCCN1Cc2cccc(C(=O)Nc3ccc(-c4nc5ccccc5[nH]4)cc3)c2C1=O the results were aSyn UTR act -62*.
Screening O=C1c2ccccc2C(=O)N1CCOc1ccccc1Cl returned aSyn UTR act -105*.
COc1ccc(OC)c(-c2cc(C(=O)Nc3cccc(Cl)c3)no2)c1 was read as aSyn UTR act -68*.
`COc1cc(CCC(C)=O)ccc1OC(=O)c1c(F)cccc1Cl` gave aSyn UTR act -185*.
`COc1ccc(NC(=O)c2sccc2C)cn1` gave aSyn UTR act -115*.
Screening O=C(CNc1ccccc1)N/N=C/c1c(O)ccc2ccccc12 returned aSyn UTR act 69.

Compound activity from PubChem.
